Laboratory results reported in PubChem BioAssay (NCATS).
“And” between values parts separate entries of the source, which are not always exact repeats. Identical values can stand only once. Inconclusive results are not listed. The source made the active and inactive calls. Calls follow the shape of the dose curve; as a rule, active = well fitted curve in the direction sought with a large enough effect; inconclusive = small, poorly fitted or top-dose-only effect, or another doubt; inactive = no such curve, though single readings can be large; an effect the other way counts as inactive or inconclusive.

How the values were obtained:
HeLa = test: Primary qHTS to identify gynecologic anti-cancer compounds using libraries of approved drugs and bioactive compounds (AID 1345084); details: Gynecologic cancer cell panel viability, ATPlite luminescence, 48 h; series mostly up to 57.5 µM; also: nearly all actives have a fitted effect of over 55% in size
Outline: (§1)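 ATP-based viability (ATPlite), 1,000 cells/well, 16 h pre-incubation, 48 h compound at 37 C, 5% CO2, 15 min RT before read.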

Hek293T = test: as above; details: Gynecologic cancer cell panel viability, ATPlite luminescence, 48 h, control line for the selectivity index; series mostly up to 57.5 µM
Outline: as §1

JEG-3 = test: as above; details: Gynecologic cancer cell panel viability, ATPlite luminescence, 48 h; series mostly up to 57.5 µM
Outline: as §1

OV90 = test: as above; details: Gynecologic cancer cell panel viability, ATPlite luminescence, 48 h; series mostly up to 57.5 µM
Outline: as §1

PA-1 = test: as above; details: Gynecologic cancer cell panel viability, ATPlite luminescence, 48 h; series mostly up to 57.5 µM
Outline: as §1

SKOV3 = test: as above; details: Gynecologic cancer cell panel viability, ATPlite luminescence, 48 h; series mostly up to 57.5 µM
Outline: as §1

Tov-21-G = test: as above; details: Gynecologic cancer cell panel viability, ATPlite luminescence, 48 h; series mostly up to 57.5 µM
Outline: as §1

Tov112D = test: as above; details: Gynecologic cancer cell panel viability, ATPlite luminescence, 48 h; series mostly up to 57.5 µM
Outline: as §1

[1] = Drug repurposing screens with cells derived from glioblastoma tumor samples (AID 1345199); details: GBM patient neurospheres viability, ATP luminescence, 48 h; also: nearly all actives have a fitted effect of over 40% in size
Outline: (§2)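 Four patient lines of CD133+ GBM neurospheres were screened at several concentrations; hits were retested in those lines plus three slower-growing GBM lines, using 48-hour treatment and ATP-based viability.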

astro = test: as above; details: viability, ATP luminescence, 48 h; series mostly up to 45.9 µM
Outline: as §2

[2] = at 45.9 µM (top of the series), tumour line B
[3] = at 45.9 µM (top of the series), tumour line D
[4] = at 46 µM (top of the series), tumour line A
[5] = at 46.1 µM (top of the series), tumour line C
% is scaled to controls: 0 for no effect and ±100 for the full control effect.

O=C1NS(=O)(=O)c2ccccc21
inactive: Potency (HeLa) | Potency (Hek293T) | Potency (JEG-3) | Potency (OV90) | Potency (PA-1) | Potency (SKOV3) | Potency (Tov-21-G) | Potency (Tov112D) | activity, negative = cell killing [1, 2] -3.37% | activity, negative = cell killing [1, 3] -3.92% | activity, negative = cell killing [1, 4] -6.92% | activity, negative = cell killing [1, 5] -6.41% | Potency (astro)

Cn1cc[nH]c1=S
inactive: Potency (HeLa) | Potency (Hek293T) | Potency (JEG-3) | Potency (OV90) | Potency (PA-1) | Potency (SKOV3) | Potency (Tov-21-G) | Potency (Tov112D) | activity, negative = cell killing ([1]; at 20 µM (top of the series), tumour line C) 3.07% | activity, negative = cell killing ([1]; at 21.2 µM (top of the series), tumour line B) -12.9% | activity, negative = cell killing ([1]; at 21.2 µM (top of the series), tumour line D) -12.3% | activity, negative = cell killing ([1]; at 21.3 µM (top of the series), tumour line A) -28.7% | Potency (astro)

NC(=O)c1ncn([C@@H]2O[C@H](CO)[C@@H](O)[C@H]2O)c1N
inactive: Potency (HeLa) | Potency (Hek293T) | Potency (JEG-3) | Potency (OV90) | Potency (PA-1) | Potency (SKOV3) | Potency (Tov-21-G) | Potency (Tov112D) | activity, negative = cell killing [1, 2] -9.5% | activity, negative = cell killing [1, 3] -4.13% | activity, negative = cell killing [1, 4] -19.7% | activity, negative = cell killing [1, 5] -3.52% | Potency (astro)

O=c1cc(CO)occ1O
inactive: Potency (HeLa) | Potency (Hek293T) | Potency (JEG-3) | Potency (OV90) | Potency (PA-1) | Potency (SKOV3) | Potency (Tov-21-G) | Potency (Tov112D) | activity, negative = cell killing [1, 2] -1.08% and -4.58% | activity, negative = cell killing [1, 3] 14.9% and -7.17% | activity, negative = cell killing [1, 4] -25.5% and -9.07% | activity, negative = cell killing [1, 5] -15.8% and 18.8% | Potency (astro)

C[C@H](NC(CCc1ccccc1)C(=O)O)C(=O)N1CCC[C@H]1C(=O)O (stereo partly specified)
inactive: Potency (HeLa) | Potency (Hek293T) | Potency (JEG-3) | Potency (OV90) | Potency (PA-1) | Potency (SKOV3) | Potency (Tov-21-G) | Potency (Tov112D) | activity, negative = cell killing [1, 2] -5.92% | activity, negative = cell killing [1, 3] 1.9% | activity, negative = cell killing [1, 4] -1.54% | activity, negative = cell killing [1, 5] -2.05% | Potency (astro)

Cn1c(=O)c2c(ncn2CC2OCCO2)n(C)c1=O
inactive: Potency (HeLa) | Potency (Hek293T) | Potency (JEG-3) | Potency (OV90) | Potency (PA-1) | Potency (SKOV3) | Potency (Tov-21-G) | Potency (Tov112D) | activity, negative = cell killing [1, 2] -0.596% | activity, negative = cell killing [1, 3] -3.46% | activity, negative = cell killing [1, 4] -20.3% | activity, negative = cell killing [1, 5] -4.14% | Potency (astro)

Cc1ncc(COP(=O)(O)O)c(C=O)c1O
inactive: Potency (HeLa) | Potency (Hek293T) | Potency (JEG-3) | Potency (OV90) | Potency (PA-1) | Potency (SKOV3) | Potency (Tov-21-G) | Potency (Tov112D) | activity, negative = cell killing [1, 2] -4.54% | activity, negative = cell killing [1, 3] 0.448% | activity, negative = cell killing [1, 4] -18.9% | activity, negative = cell killing [1, 5] 13% | Potency (astro)

CC1(C)OC(=O)NC1=O
inactive: Potency (HeLa) | Potency (Hek293T) | Potency (JEG-3) | Potency (OV90) | Potency (PA-1) | Potency (SKOV3) | Potency (Tov-21-G) | Potency (Tov112D) | activity, negative = cell killing [1, 2] -11.2% | activity, negative = cell killing [1, 3] -10.8% | activity, negative = cell killing [1, 4] -19.4% | activity, negative = cell killing [1, 5] 10.3% | Potency (astro)

CCCOC(=O)c1ccccc1
inactive: Potency (HeLa) | Potency (Hek293T) | Potency (JEG-3) | Potency (OV90) | Potency (PA-1) | Potency (SKOV3) | Potency (Tov-21-G) | Potency (Tov112D) | activity, negative = cell killing [1, 2] -11.5% | activity, negative = cell killing [1, 3] 1.56% | activity, negative = cell killing [1, 4] -26.7% | activity, negative = cell killing [1, 5] -15.4% | Potency (astro)

Nc1ncnc2c1ncn2[C@@H]1O[C@H](CO)[C@@H](O)[C@H]1O
inactive: Potency (HeLa) | Potency (Hek293T) | Potency (JEG-3) | Potency (OV90) | Potency (PA-1) | Potency (SKOV3) | Potency (Tov-21-G) | Potency (Tov112D) | activity, negative = cell killing [1, 2] 4.34% | activity, negative = cell killing [1, 3] 12.4% | activity, negative = cell killing [1, 4] -12.9% | activity, negative = cell killing [1, 5] -3.63% | Potency (astro)

NC(=O)NC(=O)Cc1ccccc1
inactive: Potency (HeLa) | Potency (Hek293T) | Potency (JEG-3) | Potency (OV90) | Potency (PA-1) | Potency (SKOV3) | Potency (Tov-21-G) | Potency (Tov112D) | activity, negative = cell killing [1, 2] 5.96% | activity, negative = cell killing [1, 3] 3.38% | activity, negative = cell killing [1, 4] -32.3% | activity, negative = cell killing [1, 5] -5.24% | Potency (astro)

CCC(=O)c1ccc(O)cc1
inactive: Potency (HeLa) | Potency (Hek293T) | Potency (JEG-3) | Potency (OV90) | Potency (PA-1) | Potency (SKOV3) | Potency (Tov-21-G) | Potency (Tov112D) | activity, negative = cell killing [1, 2] -5.56% | activity, negative = cell killing [1, 3] -10.1% | activity, negative = cell killing [1, 4] -28.1% | activity, negative = cell killing [1, 5] -21.6% | Potency (astro)

NC(N)=NCCC[C@H](N)C(=O)O
inactive: activity change, negative = cytotoxicity (HeLa) 8.2% [at 6.55 µM] | activity change, negative = cytotoxicity (Hek293T) 14.9% [at 6.55 µM] | activity change, negative = cytotoxicity (JEG-3) 7.79% [at 6.55 µM] | activity change, negative = cytotoxicity (OV90) 6.81% [at 6.55 µM] | activity change, negative = cytotoxicity (PA-1) 23.1% [at 6.55 µM] | activity change, negative = cytotoxicity (SKOV3) 0% [at 6.55 µM] | activity change, negative = cytotoxicity (Tov-21-G) -4.36% [at 6.55 µM] | activity change, negative = cytotoxicity (Tov112D) 4.12% [at 6.55 µM] | activity, negative = cell killing [1, 2] -14.6% | activity, negative = cell killing [1, 3] -0.948% | activity, negative = cell killing [1, 4] -22.1% | activity, negative = cell killing [1, 5] 18.8% | Potency (astro)

COc1ccc2cc1Oc1cc3c(cc1OC)CC[N+](C)(C)[C@H]3Cc1ccc(cc1)Oc1c(OC)c(OC)cc3c1[C@@H](C2)[N+](C)(C)CC3
inactive: Potency (HeLa) | Potency (Hek293T) | Potency (JEG-3) | Potency (OV90) | Potency (PA-1) | Potency (SKOV3) | Potency (Tov-21-G) | Potency (Tov112D) | activity, negative = cell killing [1, 2] -14.8% | activity, negative = cell killing [1, 3] -5.75% | activity, negative = cell killing [1, 5] -3.48% | Potency (astro)
